Measured values as given in PubChem BioAssay (NCATS).
Results filed as inconclusive are left out. Calls of active or inactive are those of the source. Unless noted, calls come from the whole dose curve; as a rule, active = well fitted curve in either direction with a large enough effect (not every such curve was filed as active); inconclusive = small, poorly fitted or top-dose-only effect, or another doubt; inactive = flat fitted curve, though single readings scatter.

Columns and labels:
[1] = molecular target: Lysosomal acid glucosylceramidase (Homo sapiens) (UniProt P04062); test: Glucocerebrosidase-p2 (AID 348; in the data active = potency below about 10 µM; note: potency is the fitted concentration of half-maximal effect); conditions: purified GBA, blue fluorogenic substrate, 40 min
Procedure, shortened: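 Compounds titrated from 0.6 nM upwards against 0.2 nM enzyme in pH 5.9 citric acid/KH2PO4, taurocholate, tween-20; blue fluorogenic substrate 80 uM, 40 min room temperature, stopped and read Ex 365/Em 440 for AC50.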

[2] = AP1 Signaling Pathway (AID 357); conditions: ME-180 AP-1-bla reporter, EGF-induced, beta-lactamase ratio, 5 h; at 7.69 µM (top of the series) unless noted;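 note: ME-180 reporter cells stimulated with EGF at its EC50 level; % is set by controls: 0 for no effect and ±100 for the full control effect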
Procedure, shortened: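 Modulation of EGF-driven AP-1 transcription was assessed with a beta-lactamase reporter in ME-180 cells. Compound and EC50 EGF were co-incubated 5 hours at 37 °C before 2.5-hour CCF4 loading at room temperature and dual-emission reading.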

[3] = molecular target: Cytochrome P450 1A2 (Homo sapiens) (UniProt P05177); test: p450-cyp1a2 (AID 410; calls by dose curve; note: potency is the fitted concentration of half-maximal effect;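 for activity change, negative = inhibition: -100% = full effect of reference inhibitor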); conditions: recombinant CYP1A2, luciferin-ME demethylation, luminescence; series mostly up to 57 µM
Procedure, shortened: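 Inhibition was calculated relative to 57 uM furafylline (full inhibition). The reaction used human CYP1A2 at 20nM with Luciferin-ME at its Km, 100uM, driven by an NADPH-regenerating system for 60 min at room temperature.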

[4] = NFAT Signaling Pathway (AID 444); conditions: Jurkat NFAT-bla M1, carbachol, beta-lactamase ratio, 5 h; at 7.69 µM (top of the series) unless noted;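 note: carbachol stimulus at about its EC50 of 1 µM final; % is set by controls: 0 for no effect and ±100 for the full control effect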
Procedure, shortened: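 Jurkat cells carrying an NFAT-driven β-lactamase reporter and co-transfected muscarinic M1 receptor were treated with compound plus carbachol (1 uM final, an EC50 level) for 5 h at 37 °C. CCF4 loading followed for 1 h at RT; 460/530 nm ratio gave %activity.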

[5] = Stat Signaling Pathway (AID 446); conditions: ME-180 (cervical carcinoma) SIE beta-lactamase reporter, IL-6 stimulated, 5 h; at 7.69 µM (top of the series) unless noted;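 note: ME-180 cervical cancer cells given 40 pM IL-6 alongside compound; SIE-controlled beta-lactamase reporter measured as 460/530 nm FRET emission ratio; % is set by controls: 0 for no effect and ±100 for the full control effect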
Procedure, shortened: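 IL-6/STAT signaling read in ME-180 cells via an SIE beta-lactamase reporter. Stimulus was 40 pM IL-6 (its AC50) for 5 hrs, so both activation and inhibition register.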

[6] = molecular target: Glucocorticoid receptor (Homo sapiens) (UniProt P04150); test: GR-EFC Redistribution (AID 451; calls by dose curve; note: potency is the fitted concentration of half-maximal effect); conditions: CHO-K1 GR-EFC translocation, beta-gal luminescence, 2 h
Procedure, shortened: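 CHO-K1 cells stably expressing nuclear-localized β-gal enzyme acceptor and GR fused C-terminally to the enzyme donor fragment; ligand-driven nuclear translocation restores β-gal by complementation. Compounds titrated up to 46 uM final, 2 h at 37 °C; luminescence read.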

[7] = molecular target: Mitogen-activated protein kinase 10 (Mus musculus) (UniProt Q61831); test: JNK3 AlphaScreen Assay (AID 530); conditions: JNK3 lysate, c-Jun phosphorylation; series mostly up to 57.1 µM;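 note: kinase came from lysate of stimulated human HepG2 cells; signal reports phosphorylation of biotinylated GST-cJun 1-79 at Ser73 with 10 µM ATP; % is set by controls: 0 for no effect and ±100 for the full control effect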
Procedure, shortened: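 JNK3 came from HepG2 lysates pre-activated with IL-1beta and TNF-alpha and phosphorylated biotinylated GST-cJun (1-79) at 10 uM ATP, pH 7.6, room temperature. Compounds were titrated. AlphaScreen signal used anti-phospho-cJun (Ser73) antibody.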

[8] = molecular target: 3',5'-cyclic-AMP phosphodiesterase 4B (Homo sapiens) (UniProt Q07343); test: qHTS Assay for Inhibitors of PDE-IV (AID 607; active = well fitted activation curve with a large enough effect in the main read-out, with a control signal flat, not every such curve was filed as active; note: % of control where 0% means no effect); conditions: HEK293 ACTOne CNG channel cells, membrane potential fluorescence; series mostly up to 22.9 µM
Procedure, shortened: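 Live HEK293 cells with a modified cyclic nucleotide-gated (CNG) channel report intracellular cAMP via membrane-potential dye fluorescence (ex 535/em 590 nm). Endogenous PDE-IV was targeted. Compounds were tested at up to 22.9 uM final; RO 20-1724 100 uM served as control.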

[9] = molecular target: Cytochrome P450 2C9 (Homo sapiens) (UniProt P11712); test: qHTS Assay for Inhibitors and Substrates of Cytochrome P450 2C9 (AID 883; active = well fitted curve in the direction sought with a large enough effect; an effect the other way counts as inactive or inconclusive; note: nearly all actives have a fitted effect of over 60% in size; note: potency is the fitted concentration of half-maximal effect); conditions: recombinant CYP2C9, luciferin-H luminescence, 60 min; series mostly up to 57.1 µM
Procedure, shortened: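 Human CYP2C9 (10nM) hydroxylated Luciferin-H (100uM, at its KM) to luciferin in 25mM KPO4. Compound was preincubated 10 min at 37C, then NADPH regeneration started a 60 min reaction at 37C. Luminescence was read after detection reagent, normalized to 57uM sulphaphenazole.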

[10] = molecular target: Cytochrome P450 3A4 (Homo sapiens) (UniProt P08684); test: qHTS Assay for Inhibitors and Substrates of Cytochrome P450 3A4 (AID 884; active = well fitted curve in the direction sought with a large enough effect; an effect the other way counts as inactive or inconclusive; note: nearly all actives have a fitted effect of over 50% in size; note: potency is the fitted concentration of half-maximal effect); conditions: recombinant CYP3A4, Luciferin-PPXE luminescence; series mostly up to 57.1 µM
Procedure, shortened: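 20 nM human CYP3A4 with 25 uM Luciferin-PPXE (at KM) in 200 mM KPO4, preincubated 10 min with compound; NADPH regeneration started a 60 min RT reaction. Luciferin detected by luminescence, normalized to 57 uM ketoconazole as full inhibition.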

[11] = molecular target: Cytochrome P450 2D6 (Homo sapiens) (UniProt P10635); test: qHTS Assay for Inhibitors and Substrates of Cytochrome P450 2D6 (AID 891; active = well fitted curve in the direction sought with a large enough effect; an effect the other way counts as inactive or inconclusive; note: nearly all actives have a fitted effect of over 60% in size; note: potency is the fitted concentration of half-maximal effect); conditions: recombinant CYP2D6, luciferin-ME EGE luminescence; series mostly up to 57.1 µM
Procedure, shortened: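 Human CYP2D6 (5 nM) with 30 uM Luciferin-ME EGE (at Km) in 100 mM KPO4, compound preincubated 10 min, then NADPH regeneration system for 60 min at room temperature. Luciferin read by luminescence; normalized to 1.43 uM quinidine.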

[12] = molecular target: Cytochrome P450 2C19 (Homo sapiens) (UniProt P33261); test: qHTS Assay for Inhibitors and Substrates of Cytochrome P450 2C19 (AID 899; active = well fitted curve in the direction sought with a large enough effect; an effect the other way counts as inactive or inconclusive; note: nearly all actives have a fitted effect of over 60% in size; note: potency is the fitted concentration of half-maximal effect); conditions: recombinant CYP2C19, luciferin-H EGE luminescence; series mostly up to 57.1 µM
Procedure, shortened: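 Human CYP2C19 (5nM) with Luciferin-H EGE at 10uM (its KM) in 50mM KPO4 was preincubated with compound for 10 min at 37C. NADPH regeneration started a 60 min 37C reaction. Luciferin was read by luminescence, normalized to 57uM ketoconazole.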

[13] = qHTS Assay for Lipid Storage Modulators (AID 1519; calls by dose curve); conditions: Drosophila S3 cells, BODIPY lipid droplet/cell ratio, laser cytometry, cells loaded with oleic acid; for activity change, negative = inhibition: at 57.5 µM (top of the series)
Procedure, shortened: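 Cells seeded at 5,000 per well were treated with compounds over a concentration series and loaded with oleic acid (400 uM, as added). Lipid droplet fluorescence (488 nm excitation, 500-530 nm channel) was read by laser-scanning cytometry and normalized to 20 uM Triacsin C.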

[14] = Primary qHTS for small molecule stabilizers of the endoplasmic reticulum resident proteome: Secreted ER Calcium Modulated Protein (SERCaMP) assay (AID 1508630; active = well fitted curve in the direction sought with a large enough effect; an effect the other way counts as inactive or inconclusive; note: % is set by controls: 0 for no effect and ±100 for the full control effect); conditions: SH-SY5Y GLuc-SERCaMP (Gaussia luciferase released on ER calcium loss) secretion, thapsigargin, luminescence; series mostly up to 38.4 µM
Procedure, shortened: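 GLuc-SERCaMP-expressing SH-SY5Y cells, pretreated 16 h with compound, are challenged with thapsigargin to empty ER calcium stores; after 4 h, coelenterazine is added directly to the medium and luminescence is imaged.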

[15] = molecular target: Cytochrome P450 3A4 (Homo sapiens) (UniProt P08684); test: qHTS Assay for Activators of Cytochrome P450 3A4 (AID 885; active = well fitted curve in the direction sought with a large enough effect; an effect the other way counts as inactive or inconclusive; note: nearly all actives have a fitted effect of over 65% in size; note: potency is the fitted concentration of half-maximal effect); conditions: recombinant CYP3A4, Luciferin-PPXE luminescence, 60 min; series mostly up to 57.1 µM
Procedure, shortened: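 Quantitative HTS format: compounds preincubated with 20nM human CYP3A4 and Luciferin-PPXE substrate at KM, reaction started by NADPH regeneration, stopped after 60 min, luciferase luminescence read 20 min later.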

[16] = measured here: cell count channel max response
[17] = measured here: lipid channel max response

Sequence of Glucocorticoid receptor (Homo sapiens) (P04150 whole entry, looked up, the tested form may be a part): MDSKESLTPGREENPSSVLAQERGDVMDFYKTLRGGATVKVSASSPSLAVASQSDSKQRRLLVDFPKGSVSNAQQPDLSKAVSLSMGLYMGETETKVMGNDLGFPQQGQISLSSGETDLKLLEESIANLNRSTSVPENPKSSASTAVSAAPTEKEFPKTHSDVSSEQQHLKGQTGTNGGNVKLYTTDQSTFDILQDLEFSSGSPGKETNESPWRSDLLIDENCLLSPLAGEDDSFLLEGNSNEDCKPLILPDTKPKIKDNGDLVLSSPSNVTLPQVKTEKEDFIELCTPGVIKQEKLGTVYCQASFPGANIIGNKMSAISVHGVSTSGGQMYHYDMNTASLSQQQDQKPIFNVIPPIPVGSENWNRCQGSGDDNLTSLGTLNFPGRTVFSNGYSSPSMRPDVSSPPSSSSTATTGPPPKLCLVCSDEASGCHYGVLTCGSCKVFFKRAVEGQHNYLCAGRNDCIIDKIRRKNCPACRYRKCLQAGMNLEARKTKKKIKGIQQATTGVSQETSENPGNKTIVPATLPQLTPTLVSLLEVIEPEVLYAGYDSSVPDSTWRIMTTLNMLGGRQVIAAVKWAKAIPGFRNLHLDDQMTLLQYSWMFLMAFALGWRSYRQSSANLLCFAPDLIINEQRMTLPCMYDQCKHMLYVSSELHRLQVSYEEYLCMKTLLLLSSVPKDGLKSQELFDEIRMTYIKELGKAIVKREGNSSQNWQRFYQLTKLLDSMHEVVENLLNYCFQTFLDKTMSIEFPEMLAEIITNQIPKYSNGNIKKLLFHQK
Sequence of Lysosomal acid glucosylceramidase (Homo sapiens) (P04062 whole entry, looked up): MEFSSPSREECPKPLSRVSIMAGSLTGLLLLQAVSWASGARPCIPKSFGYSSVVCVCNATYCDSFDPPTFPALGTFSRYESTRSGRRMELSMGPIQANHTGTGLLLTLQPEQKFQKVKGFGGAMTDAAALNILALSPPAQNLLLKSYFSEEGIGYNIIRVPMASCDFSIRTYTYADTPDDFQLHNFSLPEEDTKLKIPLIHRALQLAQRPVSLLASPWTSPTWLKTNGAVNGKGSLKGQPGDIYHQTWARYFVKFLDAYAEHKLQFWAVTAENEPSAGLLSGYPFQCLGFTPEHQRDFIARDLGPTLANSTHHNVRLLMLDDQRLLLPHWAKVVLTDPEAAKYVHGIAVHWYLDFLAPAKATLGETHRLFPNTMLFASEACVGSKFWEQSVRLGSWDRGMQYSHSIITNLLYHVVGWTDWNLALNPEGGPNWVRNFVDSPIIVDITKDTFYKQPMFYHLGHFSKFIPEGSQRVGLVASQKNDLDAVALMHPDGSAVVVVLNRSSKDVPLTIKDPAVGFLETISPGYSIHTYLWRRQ
Sequence of Cytochrome P450 3A4 (Homo sapiens) (P08684 whole entry, looked up): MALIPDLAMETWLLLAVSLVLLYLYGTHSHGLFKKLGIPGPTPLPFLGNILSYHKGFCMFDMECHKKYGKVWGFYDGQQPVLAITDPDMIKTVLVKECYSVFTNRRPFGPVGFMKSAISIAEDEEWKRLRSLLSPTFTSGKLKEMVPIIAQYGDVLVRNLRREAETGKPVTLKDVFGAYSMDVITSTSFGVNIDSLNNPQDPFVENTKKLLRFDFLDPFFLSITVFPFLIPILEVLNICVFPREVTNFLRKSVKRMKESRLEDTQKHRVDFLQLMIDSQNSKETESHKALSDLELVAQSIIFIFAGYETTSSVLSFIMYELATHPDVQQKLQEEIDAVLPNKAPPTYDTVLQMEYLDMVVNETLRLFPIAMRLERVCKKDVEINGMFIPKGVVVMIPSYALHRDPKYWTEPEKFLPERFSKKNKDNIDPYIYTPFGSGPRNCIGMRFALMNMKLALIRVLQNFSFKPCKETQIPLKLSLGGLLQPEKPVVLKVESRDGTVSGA
Sequence of Cytochrome P450 1A2 (Homo sapiens) (P05177 whole entry, looked up): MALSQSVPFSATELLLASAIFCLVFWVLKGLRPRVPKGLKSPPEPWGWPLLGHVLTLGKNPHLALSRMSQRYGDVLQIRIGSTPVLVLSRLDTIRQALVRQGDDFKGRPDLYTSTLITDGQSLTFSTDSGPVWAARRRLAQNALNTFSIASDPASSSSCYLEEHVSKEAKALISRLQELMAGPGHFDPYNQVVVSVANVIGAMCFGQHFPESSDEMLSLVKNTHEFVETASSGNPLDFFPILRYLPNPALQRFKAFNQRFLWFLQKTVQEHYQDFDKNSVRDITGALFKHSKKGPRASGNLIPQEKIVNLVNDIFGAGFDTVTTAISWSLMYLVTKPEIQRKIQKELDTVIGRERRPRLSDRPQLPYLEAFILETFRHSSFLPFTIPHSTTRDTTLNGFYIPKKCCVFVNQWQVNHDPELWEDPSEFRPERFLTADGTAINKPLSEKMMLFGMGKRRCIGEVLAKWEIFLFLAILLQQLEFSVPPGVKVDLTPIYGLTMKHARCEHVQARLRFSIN
Sequence of 3',5'-cyclic-AMP phosphodiesterase 4B (Homo sapiens) (Q07343 whole entry, looked up): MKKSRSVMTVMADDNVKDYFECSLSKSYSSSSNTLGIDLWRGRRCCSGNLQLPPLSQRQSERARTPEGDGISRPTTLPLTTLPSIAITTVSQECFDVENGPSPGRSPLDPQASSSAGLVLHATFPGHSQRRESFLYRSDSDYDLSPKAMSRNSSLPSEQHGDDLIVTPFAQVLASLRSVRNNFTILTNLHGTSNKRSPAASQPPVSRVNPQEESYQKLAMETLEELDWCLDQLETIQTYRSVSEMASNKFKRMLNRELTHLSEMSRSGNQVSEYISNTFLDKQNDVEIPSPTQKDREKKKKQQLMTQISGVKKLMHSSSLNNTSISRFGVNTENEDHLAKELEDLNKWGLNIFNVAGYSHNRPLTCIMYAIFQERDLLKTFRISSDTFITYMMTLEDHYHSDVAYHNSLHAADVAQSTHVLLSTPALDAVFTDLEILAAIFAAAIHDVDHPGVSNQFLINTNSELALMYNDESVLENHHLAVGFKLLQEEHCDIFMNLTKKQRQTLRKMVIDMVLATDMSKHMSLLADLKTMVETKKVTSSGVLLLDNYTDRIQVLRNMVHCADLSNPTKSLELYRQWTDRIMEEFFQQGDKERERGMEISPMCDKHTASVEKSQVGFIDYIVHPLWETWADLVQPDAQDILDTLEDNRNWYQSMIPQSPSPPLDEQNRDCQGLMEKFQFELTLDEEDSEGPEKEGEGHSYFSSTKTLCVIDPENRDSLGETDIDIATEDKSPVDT
Sequence of Cytochrome P450 2C19 (Homo sapiens) (P33261 whole entry, looked up): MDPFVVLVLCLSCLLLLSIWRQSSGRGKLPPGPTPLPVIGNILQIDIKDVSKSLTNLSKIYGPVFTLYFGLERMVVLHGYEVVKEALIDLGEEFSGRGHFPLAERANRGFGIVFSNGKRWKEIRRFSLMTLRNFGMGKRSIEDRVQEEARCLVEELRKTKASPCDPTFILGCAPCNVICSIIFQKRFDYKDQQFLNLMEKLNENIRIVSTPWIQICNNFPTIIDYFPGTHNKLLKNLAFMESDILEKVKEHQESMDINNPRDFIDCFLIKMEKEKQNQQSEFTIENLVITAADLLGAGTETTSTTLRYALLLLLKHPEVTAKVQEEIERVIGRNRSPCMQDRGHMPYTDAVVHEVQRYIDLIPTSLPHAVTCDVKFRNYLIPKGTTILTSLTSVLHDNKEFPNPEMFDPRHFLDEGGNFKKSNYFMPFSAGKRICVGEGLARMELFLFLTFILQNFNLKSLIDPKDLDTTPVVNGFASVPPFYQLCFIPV
Sequence of Cytochrome P450 2C9 (Homo sapiens) (P11712 whole entry, looked up): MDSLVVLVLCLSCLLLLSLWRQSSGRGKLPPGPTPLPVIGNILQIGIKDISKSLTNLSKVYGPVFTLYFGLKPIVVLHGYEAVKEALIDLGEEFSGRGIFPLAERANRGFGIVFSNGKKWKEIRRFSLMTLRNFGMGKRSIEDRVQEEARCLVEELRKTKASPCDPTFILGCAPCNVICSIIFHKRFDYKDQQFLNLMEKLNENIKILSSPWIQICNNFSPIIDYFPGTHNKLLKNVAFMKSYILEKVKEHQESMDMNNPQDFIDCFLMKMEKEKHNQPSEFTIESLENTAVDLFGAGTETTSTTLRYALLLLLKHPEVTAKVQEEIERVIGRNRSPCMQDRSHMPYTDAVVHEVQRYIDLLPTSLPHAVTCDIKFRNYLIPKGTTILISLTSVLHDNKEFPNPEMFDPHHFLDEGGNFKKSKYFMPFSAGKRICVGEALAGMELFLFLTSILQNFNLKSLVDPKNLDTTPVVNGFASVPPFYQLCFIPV
Sequence of Cytochrome P450 2D6 (Homo sapiens) (P10635 whole entry, looked up): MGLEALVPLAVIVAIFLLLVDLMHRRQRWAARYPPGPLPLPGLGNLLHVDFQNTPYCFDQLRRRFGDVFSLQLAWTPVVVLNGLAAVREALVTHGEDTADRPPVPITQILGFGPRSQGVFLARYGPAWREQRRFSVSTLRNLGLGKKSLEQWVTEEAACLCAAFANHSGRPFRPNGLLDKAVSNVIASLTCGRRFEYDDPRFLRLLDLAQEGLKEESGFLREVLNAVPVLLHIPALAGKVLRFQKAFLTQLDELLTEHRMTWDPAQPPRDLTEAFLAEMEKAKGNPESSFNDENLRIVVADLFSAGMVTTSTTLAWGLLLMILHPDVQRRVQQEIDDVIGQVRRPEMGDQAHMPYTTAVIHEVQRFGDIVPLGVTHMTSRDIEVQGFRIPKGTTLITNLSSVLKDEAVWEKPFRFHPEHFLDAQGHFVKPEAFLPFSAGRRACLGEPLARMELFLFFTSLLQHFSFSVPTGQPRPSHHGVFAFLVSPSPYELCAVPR

CC(C)NC(=O)N1CC[C@@]2(CCCN(C(=O)Oc3ccccc3)C2)C1
inactive: Potency [1] > 11.4 µM | activity change, negative = inhibition [2] 6.59% | Potency [3] | activity change, negative = inhibition [4] -15.6% | activity, negative = inhibition [5] -4.24% | Potency [6] > 46 µM | outcome [7] | Potency [8] | Potency [9] | Potency [10] | Potency [11] | Potency [12] | activity change, negative = inhibition [13] 1.37% | Potency [14]
17.3%: max response [13, 17]
8.74%: max response [13, 16]

COCC(=O)N1CCC2(CC1)CCN(C(c1ccccc1)c1ccccc1)CC2
inactive: Potency [1] > 11.4 µM | activity change, negative = inhibition [2] -2.73% | Potency [3] | activity change, negative = inhibition [4] -16.3% | activity, negative = inhibition [5] 1.17% | Potency [6] > 46 µM | outcome [7] | Potency [8] | Potency [10] | activity change, negative = inhibition [13] 1.77% | Potency [14]
active: Potency [15] 25.1 µM
1.52%: max response [13, 16]
5.9%: max response [13, 17]

Cc1noc(C)c1C(=O)N1CCC2(CCN(C(=O)Nc3ccccc3)CC2)CC1
-0.903%: max response [13, 16]
inactive: Potency [1] > 11.4 µM | activity change, negative = inhibition [2] -7.04% | Potency [3] | activity change, negative = inhibition [4] -2.66% | activity, negative = inhibition [5] -7.75% | Potency [6] > 46 µM | outcome [7] | Potency [8] | Potency [10] | activity change, negative = inhibition [13] 3.9% | Potency [14]
4.81%: max response [13, 17]

O=C(c1cc(C(F)(F)F)cc(C(F)(F)F)c1)N1CCC[C@@]2(CCN(Cc3ccncc3)C2)C1
20.1%: max response [13, 16]
inactive: Potency [1] > 11.4 µM | activity change, negative = inhibition [2] -6.9% | activity change, negative = inhibition [4] -25.1% | activity, negative = inhibition [5] -8.97% | Potency [6] > 46 µM | outcome [7] | Potency [8] | Potency [15] | activity change, negative = inhibition [13] 7.2% | Potency [14]
28.8%: max response [13, 17]
active: Potency [3] 12.6 µM | Potency [9] 0.0794 µM | Potency [10] 0.501 µM | Potency [11] 5.01 µM | Potency [12] 0.199 µM

Cc1noc(C)c1C(=O)N1CCC2(CC1)CN(c1ncccn1)C2
inactive: Potency [1] > 11.4 µM | activity change, negative = inhibition [2] -8.73% | Potency [3] | activity change, negative = inhibition [4] 13.3% | activity, negative = inhibition [5] 2.57% | Potency [6] > 46 µM | outcome [7] | Potency [8] | activity change, negative = inhibition [13] 6.33% | Potency [14]
15.3%: max response [13, 16]
24.4%: max response [13, 17]

FC(F)(F)c1cc(CN2CC3(CCNCC3)C2)cc(C(F)(F)F)c1
inactive: Potency [1] > 11.4 µM | activity change, negative = inhibition [2] -6.77% | Potency [3] | activity change, negative = inhibition [4] 10.6% | activity, negative = inhibition [5] 3.31% | Potency [6] > 46 µM | outcome [7] | Potency [8] | activity change, negative = inhibition [13] -2.16% | Potency [14]
-18%: max response [13, 16]
-13.5%: max response [13, 17]
